# Rows were chosen to be rich in hits. Some 11% of all compounds tested hit in one or more screens of this group.
# JMJD2A Tudor inh: blocks the human JMJD2A Tudor domain; O75164; AlphaScreen JMJD2A-Tudor / H3K4me3 peptide binding; Potency, µM (series often up to 114 µM), for inactives: top-dose activity change, negative = inhibition, hits mostly inhibitors; 4.4% of 390,000 active; also: % is scaled to controls: 0 for no effect and ±100 for the full control effect; nearly all actives have a fitted effect of over 50% in size
# L3MBTL1 block: L3MBTL1 (human) inhibition; Q9Y468; AlphaScreen L3MBTL1–H3K9me1 peptide binding; Potency, µM (doses to about 57.1 µM), without a hit: at the top dose activity, negative = inhibition, usual class: inhibitors; 0.66% of 230,000 active; AID 485360; also: % is scaled to controls: 0 for no effect and ±100 for the full control effect; nearly all actives have a fitted effect of over 60% in size
# Target sequence (Q9Y468 whole entry, looked up): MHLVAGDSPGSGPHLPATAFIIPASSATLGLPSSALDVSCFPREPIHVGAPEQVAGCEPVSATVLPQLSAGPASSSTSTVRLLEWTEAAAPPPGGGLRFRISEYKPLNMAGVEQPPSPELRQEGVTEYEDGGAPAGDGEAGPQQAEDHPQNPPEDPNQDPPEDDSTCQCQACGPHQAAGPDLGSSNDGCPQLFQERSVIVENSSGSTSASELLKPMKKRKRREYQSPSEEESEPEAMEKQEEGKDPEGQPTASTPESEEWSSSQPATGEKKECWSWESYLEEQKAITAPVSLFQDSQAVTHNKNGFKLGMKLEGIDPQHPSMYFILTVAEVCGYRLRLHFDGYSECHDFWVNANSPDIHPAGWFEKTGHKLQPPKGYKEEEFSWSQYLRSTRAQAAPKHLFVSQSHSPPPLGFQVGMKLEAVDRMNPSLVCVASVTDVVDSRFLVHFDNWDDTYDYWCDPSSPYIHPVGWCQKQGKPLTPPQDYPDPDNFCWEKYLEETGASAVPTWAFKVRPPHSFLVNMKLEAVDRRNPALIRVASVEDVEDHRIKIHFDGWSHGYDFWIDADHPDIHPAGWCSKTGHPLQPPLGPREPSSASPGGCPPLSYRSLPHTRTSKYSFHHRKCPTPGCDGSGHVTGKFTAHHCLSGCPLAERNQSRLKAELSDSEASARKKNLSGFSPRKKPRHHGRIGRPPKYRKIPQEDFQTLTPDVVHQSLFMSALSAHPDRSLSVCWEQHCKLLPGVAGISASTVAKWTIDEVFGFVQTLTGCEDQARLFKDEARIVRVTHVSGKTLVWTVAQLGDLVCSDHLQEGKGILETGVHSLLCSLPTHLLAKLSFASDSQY
#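 Read-out is AlphaScreen signal from streptavidin donor and nickel chelate acceptor beads (10 ug/mL final each) bridging L3MBTL1 (50 nM) and biotinylated K9-monomethylated H3(1-15) peptide (75 nM), after 30 min compound exposure at room temperature.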
# G9a block: inhibitors of human histone lysine methyltransferase G9a; Q96KQ7; G9a H3K9 monomethylation, AlphaScreen, 2 h; 8.8% of 350,000 active; Potency, µM (top dose mostly 102 µM), inactives show top-dose activity, negative = inhibition, usual class: inhibitors; also: % is scaled to controls: 0 for no effect and ±100 for the full control effect; nearly all actives have a fitted effect of over 75% in size
#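 G9a (20 nM) preincubated 15 min RT with compounds, then 500 nM biotinylated H3K9 peptide and 20 uM SAM added; 2 h RT reaction. Monomethyl-H3K9 product detected by AlphaScreen with anti-H3K9me1 antibody, streptavidin donor and anti-rabbit IgG acceptor beads.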
# HP1b binding inh: inhibitors of HP1-beta chromodomain binding to methylated histone tails. P83916. AlphaScreen HP1-beta / biotin-H3K9me3 peptide binding. Potency, µM (series often up to 114 µM), without a hit: at the top dose activity change, negative = inhibition, usual class: inhibitors. 0.56% of 390,000 active; also: nearly all actives have a fitted effect of over 70% in size
#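 Compound inhibition of the preformed complex between 50 nM HP1-beta and 50 nM biotinylated H3K9me3 peptide was read by AlphaScreen. Buffer was PBS pH 7.4 with 0.01% Tween-20. Incubations ran 30 min at room temperature, with 10 ug/mL donor/acceptor beads.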
# BAZ2B block: inhibitors of human BAZ2B bromodomain; Q9UIF8; AlphaScreen BAZ2B-H3K14Ac peptide displacement; Potency, µM (titrated, usually from 114 µM), for the others: at the highest dose activity change, negative = inhibition, hits mostly inhibitors; 4.4% of 360,000 active; AID 504333; also: % is scaled to controls: 0 for no effect and ±100 for the full control effect; nearly all actives have a fitted effect of over 60% in size
#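 BAZ2B (50 nM) with biotin-H3(5-23)K14Ac peptide (50 nM) in PBS pH 7.4, 0.01% Tween-20, preformed 30 min, then compound 30 min at room temperature; top concentration 110uM. AlphaScreen streptavidin donor/nickel chelate acceptor beads (10 ug/mL final), 20 min dark, signal read.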
# Active calls of the source: *; ? = inconclusive; / = no result given; ! = not confirmed by another sample; [ ] = dose if it differs, or a comment. Calls follow the shape of the dose curve; as a rule, active = well fitted inhibition curve with a large enough effect; inconclusive = small, poorly fitted or top-dose-only effect; inactive = no such curve, though single readings can be large or run the other way. Potency is read from the fitted curve at half-maximal effect.
SMILES,JMJD2A Tudor inh,L3MBTL1 block,G9a block,HP1b binding inh,BAZ2B block
Cc1ccc2nc(-c3ccco3)c(Nc3ccc4c(c3)OCCO4)n2c1,-10%,/,?,41%,-13%
O=C(O)C1C2CC(C(Br)C2Br)C1C(=O)O (configuration not stated),-2%,/,/,28%,/
CCn1c(O)c(C=Nc2ccccc2)sc1=S,-11%,/,?,42%,6%
O=C1N/C(=N/S(=O)(=O)Cc2ccccc2)S/C1=C/c1ccc2c(c1)OCO2,-14%,10%,/,33%,-1%
Cc1ccccc1OCC(=O)NCC(C)NC(=O)COc1ccccc1C (configuration not stated),-8%[57.1 µM],/,/,2%[57 µM],/
O=[N+]([O-])c1ccc2c(c1)C(=Nc1ccccc1)c1ccccc1-2,32µM*,/,/,?,/
Nc1ccccc1OC1=NS(=O)(=O)c2ccccc21,-10%,/,/,/,/
CCN(CC)C(=O)c1sc2c(c1C)c(=O)n(-c1ccccc1)c(=O)n2CC(=O)N(CC)c1cccc(C)c1,-15%,/,0%[59 µM],-5%,-13%
CN(C)CCN(Cc1ccco1)C(=O)c1cc2c(s1)-c1ccccc1OC2,-5%,/,7%[59 µM],33%,-15%
CCOC(=O)N1CCN(CC(O)COc2c(OC)cccc2OC)CC1 (configuration not stated),?,14%,-11%[59 µM],28%,1%
Cc1c(Cl)cccc1NC(=O)Nc1nnc(N(C)Cc2ccccc2)s1,-24%,/,-9%[59 µM],20%,-4%
COc1ccccc1NC(=O)c1sc2ncn(Cc3ccccc3Cl)c(=O)c2c1C,-20%,/,-4%[59 µM],24%,8%
CC(C)Oc1ccc(CNC(=O)c2ccc(CS(=O)c3cccc(Cl)c3)o2)cc1 (configuration not stated),-10%,/,-24%[59 µM],23%,-12%
O=[N+]([O-])c1cccc(/C=N/NC2=NCCCCC2)c1,-6%,0%,1%[59 µM],45%,1%
COc1cccc(NC(=O)CSc2nnc(-c3ccoc3C)n2C)c1,5%,/,-14%,9%,3%
Cc1cc(C)n(CC(C)C(=O)O)n1 (configuration not stated),-13%,-2%,/,8%,79µM*
CCCNC(=O)CN1C(=O)COc2ccc(S(=O)(=O)N3CC(C)CC(C)C3)cc21 (configuration not stated),-3%,/,32µM*,24%,-1%
COc1ccccc1OCC(=O)Nc1ccc(S(=O)(=O)N2CCOCC2)cc1,-24%,/,79µM*,-12%,-3%
Cc1nnc(NC(=O)CSCc2cc(=O)c3ccccc3[nH]2)s1,-24%,?,5%[12.7 µM],20%[57 µM],-20%
CCN(CC)CCN(C(=O)c1ccc(S(=O)(=O)N(C)C2CCCCC2)cc1)c1nc2c(C)cccc2s1,-31%,/,-15%,6%,-29%
Cc1cc(C(=O)CSc2nnnn2-c2ccc(O)cc2)c(C)n1C,45µM*,25%,?,?,-10%
NC(=O)CSc1ccc2nnc(-c3ccncc3)n2n1,-8%[57.1 µM],/,/,12%[57 µM],/
COc1ccc(NS(=O)(=O)c2cccc3nonc23)c(OC)c1,-25%,-24%,40µM*,-13%,?
C=CCn1c(C)cc(-c2csc(NC(=O)CCc3nc4ccccc4c(=O)[nH]3)n2)c1C,-26%,-9%,32µM*,-2%,?
CC1(C)C(=O)Nc2ccccc2N1C(=O)COC(=O)c1cc([N+](=O)[O-])ccc1N,-31%,-1%,20µM*,-2%,-9%
SMILES,JMJD2A Tudor inh,L3MBTL1 block,G9a block,HP1b binding inh,BAZ2B block
CCOc1cc(N2CCOCC2)c(OCC)cc1NC(=O)c1ccc2ccccc2n1,22µM*,-23%,18µM*,?,16µM*
Cc1ccc(CNC(=O)CCS(=O)(=O)c2cccc3nsnc23)cc1,-12%,/,8%[12.7 µM],20%,12%
COc1ccc(N2CCN(C(=O)C(C)n3c(=O)cc(C(F)(F)F)c4c(C)nn(C)c43)CC2)cc1 (configuration not stated),-24%,/,10µM*,?,35µM*
Cc1ccc(NC(=O)c2cc3c(=O)[nH]c4ccccc4c3n2C)cc1F,?,/,-22%[59 µM],14%,/
Cc1cccc(-n2c(C)c(C)c3c(N)ncnc32)c1,?,/,50µM*,-26%,-31%
CS(=O)(=O)N1CCN(c2ccc(NC(=O)C(c3ccccc3)c3ccccc3)cc2)CC1,-20%,-5%,8.9µM*,1%,0%
Cc1ccc(NC(=O)/C(=C\c2cccs2)NC(=O)c2ccccc2)cc1,5%,-9%,-2%[59 µM],43%,-1%
C/C=C/c1ccc(OCCCCN(C)Cc2ccccc2)c(OC)c1,18µM*,-12%,?,?,50µM*
CC1(C)CC(=O)C(N=Nc2ccc(S(=O)(=O)N3CCOCC3)cc2)=C(O)C1,35µM*,18%,-17%[59 µM],3%,-16%
N#Cc1cccc(NS(=O)(=O)c2ccc3c(c2)CCC(=O)N3)c1,-4%,/,/,/,/
Cc1cc(OCC(=O)N2CCC(C(N)=O)CC2)c2c(C)cc(=O)oc2c1,-20%,-1%,31%,20%,-9%
Cc1cccc(C)c1OCCn1nnc2ccccc21,17%[57.1 µM],16%,-3%,8%,10%
CCN1C=C(Cc2cccs2)C2=C(C1)C(c1cccs1)C(C#N)=C(N)O2 (configuration not stated),?,?,?,-34%,35µM*
Oc1ccc2ccccc2c1C1Nc2cccc3cccc(c23)N1,45µM*,/,5µM*,?,40µM*
O=C(Cc1ccccc1)N(Cc1cccnc1)c1nc2c(F)cccc2s1,40µM*,/,6%[59 µM],26%,-6%
COCCNCC(=O)N1c2ccccc2Sc2ccccc21,?,-1%,?,-20%,?
CCOc1ccc(OCCC(=O)OCC(=O)N2CCN(S(=O)(=O)c3ccc(Cl)cc3)CC2)cc1,?,/,/,-20%,50µM*
Cc1ccccc1C(=O)Nc1cccc(NC(=O)c2ccc(-c3ccc(Br)cc3)o2)c1,-4%,/,8%[2.33 µM],11%,3%
Cc1ccc(-c2c(C#N)c(N)nc3c2CCCC3)o1,-10%,?,7.9µM*,40%,?
O=C(Nc1ccc2c(c1)OCO2)C1CC(=O)N(c2ccc3c(c2)OCCO3)C1 (configuration not stated),-3%[57.1 µM],/,-7%,28%,?
O=C(c1ccc(-c2cccc(Cl)c2)o1)N1CCN(c2ccc([N+](=O)[O-])cc2)CC1,40µM*,-4%,4%[59 µM],-9%,0%
CC(Sc1nc(N)cc(N)n1)C(=O)NCC1CCCO1 (configuration not stated),6%,4%,9%[12.7 µM],36%,-2%
O=C(Oc1csc(=S)n1C(=O)c1ccccc1)c1ccccc1,35µM*,/,1µM*,50µM*,?

# Screening results (PubChem BioAssay)
